# About 83,000 compounds went through this panel and 20% of them were active in at least one assay; those are over-represented in the sample as a whole.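 Note: values are percent growth. 100 is the growth of untreated cells, values between 100 and 0 indicate rising inhibition; between -100 and 0 indicates cell death.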 A number with no mark means an inactive call. Calls of active or inactive are those of the source. Rule for the calls: active = growth percent below 10; inactive = the rest.
# Test system: HL-60(TB) leukemia
# Assay: NCI-60 one-dose screen, 48 h (100 = growth as untreated, 0 = no growth, -100 = all killed)
# Details: 10 µM unless noted
row,Structure (SMILES),growth
1,Cc1ccc(S(=O)(=O)N/N=C2\CC3CCC2C3)cc1 (stereo unspecified),98.5%
2,CCOC(=O)c1cnn(-c2nc(-c3ccc(F)cc3)c(C#N)c(N3CCOCC3)n2)c1N,93.1%
3,COc1cc(NC(=O)c2cccc(-c3cc(=O)c4c(OC)c(OC)c(OC)cc4o3)c2)cc(OC)c1OC,36%
4,CS(=O)CC1=NC(=N)N=C1CS(C)=O (stereo unspecified),91.2%
5,COC(=O)c1cnc2c(c1)Oc1ccc(Cl)cc1-c1cc(C)nn1-2,95.9%
6,Clc1ccc2c(c1)N(C1CCCN(Cc3ccccc3)C1)c1ccccc1S2 (stereo unspecified),28.5%
7,CC(=O)n1cc(/C=C2\N=C(c3ccc(Cl)cc3)N(c3ccc(S(=O)(=O)Nc4nccs4)cc3)C2=O)c2ccccc21,73.3%
8,O=C1CCCN1C1CCN2CCCc3cccc1c32 (stereo unspecified),92.7%
9,COc1ccc(-c2cc(/C=C3\C(=O)Nc4ccc(OC)cc43)[nH]n2)cc1,-0.36% (active)
10,Cc1cc(N2CCN(CC(=O)Nc3ccc4c(ccn4Cc4ccccc4)c3)CC2)nc(N2CCCCCC2)n1,12.1%
11,C/C(=C(/c1ccc(O)cc1)c1ccc(Cl)cc1)c1ccccc1,-20.7% (active)
12,CC(C)(C)n1cc(-c2ccnc(NCCCNS(=O)(=O)c3ccc(C(F)(F)F)cc3)c2)c(-c2cccc(O)c2)n1,-24.5% (active)
13,CCCCC(=O)c1ccc(OC)cc1,92.6%
14,COc1cc2nccc(Oc3ccc(NC(=O)C4(C(=O)Nc5ccc(F)cc5)CC4)cc3)c2cc1Oc1ccc(N)cn1,22.9%
15,O=C(OCC1OC(n2cc(C(F)(F)F)c(=O)[nH]c2=O)CC1OC(=O)c1ccc([N+](=O)[O-])cc1)c1ccc([N+](=O)[O-])cc1 (stereo unspecified),62.7%
16,Clc1ccc(Cn2cc(-c3nc4ccc(Br)nc4n3Cc3ccc(Cl)cc3)c3cccnc32)cc1,94.1%
17,COc1ccc(NC(N)=NCCCOc2ccc(F)cc2)cc1,87.7%
18,C=CCn1c(C)nc2ccc(Nc3nc(Nc4ccc(F)cc4)nc4ccccc34)cc21,51.6%

row,Structure (SMILES),growth
1,Nc1cc(F)ccc1[N+](=O)[O-],115%
2,O=C1OC(c2ccccc2)(c2ccccc2)c2ccsc21,86.6%
3,COc1ccccc1-n1c(-c2ccc(O)cc2C)cn2c3c(=O)[nH]c(=O)n(C)c3nc12,79.9%
4,Clc1ccc2c(c1)-n1cccc1C(c1ccc3ccccc3c1)=NC2,76.9%
5,C#Cc1nc(Nc2cc(C)[nH]n2)c2ccccc2n1,-38.8% (active)
6,Nc1nc(Nc2ccccc2SSc2ccccc2Nc2nc(N)nc(-c3ccc(I)cc3)n2)nc(-c2ccc(I)cc2)n1,83.1%
7,c1ccc2c(Cc3csc4ccccc34)csc2c1,72%
8,COc1cc2ncn3c(=O)c4c5c(sc4nc3c2cc1OC)CCCC5,106%
9,COc1ccc(/C=C/c2c(C(=O)/C=C/c3ccc(F)cc3)c(C)nc3ccccc23)cc1,24.2%
10,COc1cc(/C=C/C(=O)/C=C(O)/C=C/c2ccc(OC(=O)C34CC5CC(CC(C5)C3)C4)c(OC)c2)ccc1OC(=O)C12CC3CC(CC(C3)C1)C2,104%
11,COc1c(N2CC3CCCN(C(C)=O)C3C2)c(F)cc2c(=O)c(C(=O)N[C@H]3C(O)[C@@H](O)C(CO)O[C@H]3O)cn(C3CC3)c12 (stereo partly specified),103%
12,Nc1cc(-c2ccc(Cl)cc2)nn1-c1nnc(/C=C/c2ccco2)c(=O)[nH]1,52.2%
13,C/C(=C(\c1ccc(OCCN2CCCCCC2)cc1)c1ccc(OC(=O)Cc2ccccc2)cc1)c1ccc(Cl)cc1,-60% (active)
14,O=C(CCCSc1nc(-c2ccccc2)cc(-c2ccc(Cl)cc2)n1)NO,-15.8% (active)
15,NS(=O)(=O)c1cnccc1-n1ccc(=O)c(S(N)(=O)=O)c1,55.9%
16,CC1(C)NCCC[C@]2(C)[C@H]3CC=C4[C@@H]5C[C@](C)(COC(=O)c6ccccc6C(=O)O)CC[C@]5(C)CC[C@@]4(C)[C@]3(C)CC[C@@H]12,65.3%
17,COc1ccc(NC(=O)Cn2c(=O)sc3c(-c4ccc(Cl)cc4)cc(-c4ccc(Cl)cc4)nc32)cc1,80%
18,CC(C)=CC[C@@H]1CC2(CC=C(C)C)C(=O)C(OC3(C(=O)c4ccccc4)C(=O)C4(CC=C(C)C)C[C@@H](CC=C(C)C)C(C)(C)C(CC=C(C)C)(C4=O)C3=O)(C(=O)c3ccccc3)C(=O)C(CC=C(C)C)(C2=O)C1(C)C (stereo partly specified),-47.7% (active)

# Source: PubChem BioAssay (NCI)
